The text below walks through data of PubChem BioAssay (NCATS).

The structures appear in SMILES notation. Results filed as inconclusive are left out. Activity calls are given as the source filed them. The call rests on the fitted dose curve; in most records, active means well fitted cell-killing curve with a large enough effect; inconclusive means small, poorly fitted or top-dose-only effect, or effect the other way; inactive means flat fitted curve, though single readings scatter.
On the % scale 0 is the no-effect control and ±100 the full control effect; potency means the concentration at half of the fitted maximal effect.

One experiment relates to Tov-21-G. Kind of experiment: Primary qHTS to identify gynecologic anti-cancer compounds using libraries of approved drugs and bioactive compounds (AID 1345084). Further: nearly all actives have a fitted effect of over 55% in size. The conditions noted are these: Gynecologic cancer cell panel viability, ATPlite luminescence, 48 h; series mostly up to 57.5 µM; activity change, negative = cytotoxicity: at the top concentration. The gist of the method: (§1)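 Cytotoxicity screen measuring ATP content by luciferase luminescence. Each compound is applied at five concentrations for 48 h at 37 C with 5% CO2.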
For the compound `Cc1cc(Nc2nc(-c3ccccc3)nc3ccccc23)n[nH]1`, the Potency was 10 µM (active).
For `C=C1CC[C@@H]2[C@](C)(CO)[C@H](O)CC[C@@]2(C)[C@@H]1CC(O)C1=CCOC1=O` (stereo partly drawn), the “activity change, negative = cytotoxicity” value was -4.68% [at 38.5 µM] (inactive).
The same measure, in the same setting: to `CCCOc1ccc(CCc2nc3cc(-c4c(C)noc4C)ccc3n2CCN2CCOCC2)cc1` belongs -3.62% (inactive); to `O=C(N[C@@H]1CCCc2c1cnn2-c1ccc(F)cc1F)c1ccccn1`, 1.3% (inactive); to `O=C(O)c1ccc(N2C(=O)/C(=C/c3ccc(-c4ccc([N+](=O)[O-])cc4)o3)C=C2c2ccccc2)cc1`, -19.4% (inactive).
Still for that read-out and setting: next, `N#CC(CCCN1CCN(/N=C/c2cccnc2)CC1)(c1ccccc1)c1ccccc1`: 2.5% (inactive); `CCOC(=O)C1(CCOc2ccccc2)CCN(Cc2ccc(O)c(Cl)c2)CC1`: -4.23% (inactive); `C/C=C/C=C/C=C/C(=O)O[C@@H]1C=C(CO)C(O)(C(=O)OC)[C@@]2(C)CCCC(C)(C)C12` (stereo partly drawn): 3.96% [at 25.3 µM] (inactive).
Still for that read-out and setting: to `CCc1ccc(-c2nc(CSCC(=O)NCCc3ccccc3)c(C)o2)cc1` belongs 10.1% (inactive).
In the case of `O=C(Nc1ccccc1Cl)c1cnc2ccc(C3CCNCC3)cn12`, the Potency is 1.58 µM (active).
In the case of `CC(C)(C)Oc1ccc(OCC2Cc3ccccc3CN2C(=O)c2cccc3ccccc23)cc1` (stereo not drawn), the “activity change, negative = cytotoxicity” value was 20.2% (inactive).
Consider `C=C1C(=O)OC2CC(C)C(CCC(C)O)=CCC12` (stereo not drawn), for which the “activity change, negative = cytotoxicity” value is -22% (inactive).
As for `S=C(c1ccc(-c2ccc(Cl)c(Cl)c2)o1)N1CCCCC1`, the “activity change, negative = cytotoxicity” value was -9.26% (inactive).
As to `CC(C)(O)C(=O)N1CCN(c2ccc(C(F)(F)F)c(C3=C(c4c[nH]c5ccccc45)C(=O)NC3=O)c2)CC1`, the “activity change, negative = cytotoxicity” value was -1.55% (inactive).
Same read-out and setting: next, `COCC(c1ccc(C(F)(F)F)cc1)N1CCN(C2(C)CCN(C(=O)c3c(C)ncnc3C)CC2)CC1C` (stereo not drawn): 7.99% (inactive); `CCO[C@H]1CN(C2CCC(O)(c3ccc4c(c3)OCO4)CC2)C[C@@H]1NC(=O)CNC(=O)c1cccc(C(F)(F)F)c1` (stereo partly drawn): -1.1% (inactive); `O=c1cc(N2CCOCC2)nc2c3ccccc3ccn12`: -23% (inactive).
Same read-out and setting: to `CC1OC(=O)C[C@@H]2C(C(=O)O)=CO[C@@H](O[C@H]3O[C@H](CO)[C@@H](O)[C@H](O)[C@H]3O)[C@H]12` (stereo partly drawn) belongs -0.139% [at 38.5 µM] (inactive).
Still for that read-out and setting: to `CC(C)c1ccccc1OC(=O)NCCc1ccc2ccccc2c1` belongs 11.7% (inactive); to `CCOc1nc(NC(=O)Cc2cc(OC)ccc2OC)cc(N)c1C#N`, 5.54% (inactive).
On to `C=C(C)[C@@H]1CC[C@]2(C(=O)O)CC[C@]3(C(=O)O)[C@H](CCC4[C@@]5(C)CCC(=O)C(C)(C)C5CC[C@]43C)C12` (stereo partly drawn), for which the “activity change, negative = cytotoxicity” value was -12.1% [at 25.3 µM] (inactive).
On the same count and under the same terms, next, `CN(c1ccc(NC(=O)Nc2ccccc2)cc1)S(=O)(=O)c1cnn(-c2ccc(F)cc2)c1`: -18.1% (inactive).
Still for that read-out and setting: to `CC(C)n1c(=O)c(C(=O)NC2CC3CCC(C2)N3C[C@@H](O)CN(C)S(C)(=O)=O)cc2ccccc21` (stereo partly drawn) belongs -7.71% (inactive); to `C[C@@H](NC(=O)[C@H](O)c1cc(F)cc(F)c1)C(=O)N[C@@H]1C(=O)N(C)c2ccccc2-c2ccccc21`, 2.25% (inactive).
The same measure, in the same setting: next, `CC(=O)Nc1cccc(Nc2ncnc(N3CCC(OCc4ccc(OC(F)(F)F)cc4)CC3)n2)c1C`: -18.6% (inactive); `Cc1c(OCc2cccc(-c3ccc(C(=O)O)cc3)c2)cc2c(c1C)C(=O)C(C1CCCC1)C2` (stereo not drawn): 17.1% (inactive).
For the compound `C=CC(C)(O)CC[C@@H]1[C@@]2(C)CCCC(C)(C)C2CC[C@@]1(C)O` (stereo partly drawn), the “activity change, negative = cytotoxicity” value is 1.79% (inactive).
Same read-out and setting: to `COc1ccc(C2(N(C)C(=O)c3ccc(NC(=O)c4ccco4)cc3)CCOCC2)cc1` belongs -22.4% (inactive); to `Cc1nc(Nc2cnn(C3CCNCC3)c2)nc2c1N(C)C(=O)c1cc3ccccc3cc1N2C`, -14% (inactive).
On the same count and under the same terms, next, `CC(C)(O)/C=C/C(=O)[C@](C)(O)[C@H]1[C@H](O)C[C@@]2(C)[C@@H]3CC=C4[C@@H](C[C@H](O[C@@H]5O[C@H](CO)[C@@H](O)[C@H](O)[C@H]5O)C(=O)C4(C)C)[C@]3(C)C(=O)C[C@]12C`: 1.19% [at 25.3 µM] (inactive).
The same measure, in the same setting: to `Clc1ccc(Cn2c(Cc3ccccc3)nc3ccccc32)cc1` belongs 7.35% (inactive); to `CC/C=C\CC1C(=O)C=CC1(CCCCC1CCC(=O)O1)OC(C)=O` (stereo not drawn), -10.5% [at 38.5 µM] (inactive).
As to `COCCN(C(=O)c1cc(OC)c(OC)c(OC)c1)c1nc(-c2ccccc2)cs1`, the “activity change, negative = cytotoxicity” value is 8.77% (inactive).
Still for that read-out and setting: next, `C=C1CC[C@@H]2[C@](C)(CO)[C@H](O)CC[C@@]2(C)[C@@H]1C/C=C1/C(=O)OCC1OC(=O)/C(=C/CO)C(O)C[C@@H]1C(=C)CC[C@@H]2[C@](C)(CO)[C@H](O)CC[C@]21C` (stereo partly drawn): -11.2% [at 25.3 µM] (inactive).
With `CCn1c(=O)n([C@H]2CCCN(c3nccc(-c4cc5ccccc5o4)n3)C2)c2ccccc21`, the “activity change, negative = cytotoxicity” value is 13.2% (inactive).
Same read-out and setting: to `NC(N)=N/N=C/c1ccccc1Cl` belongs -2.65% (inactive); to `Nc1nc2c(nc(Br)n2[C@@H]2O[C@@H]3COP(=O)(O)O[C@H]3[C@H]2O)c(=O)[nH]1`, -9.78% (inactive); to `O=C(Nc1ccccc1)c1ccc(Nc2nnc(-c3ccc(O)cc3)c3ccccc23)cc1`, -0.589% (inactive).
The same measure, in the same setting: next, `O=C(Nc1nc2ccc([N+](=O)[O-])cc2s1)C1CCCCC1`: 3.74% (inactive).

The test system of another experiment is Tov112D. The description is as above. The conditions noted are these: Gynecologic cancer cell panel viability, ATPlite luminescence, 48 h; series mostly up to 57.5 µM; activity change, negative = cytotoxicity: at the top concentration. A digest of the protocol:
as §1
Consider `Cc1cc(Nc2nc(-c3ccccc3)nc3ccccc23)n[nH]1`, for which the “activity change, negative = cytotoxicity” value is -14% (inactive).
On the same count and under the same terms, to `C=C1CC[C@@H]2[C@](C)(CO)[C@H](O)CC[C@@]2(C)[C@@H]1CC(O)C1=CCOC1=O` (stereo partly drawn) belongs -1.48% [at 38.5 µM] (inactive).
Still for that read-out and setting: next, `CCCOc1ccc(CCc2nc3cc(-c4c(C)noc4C)ccc3n2CCN2CCOCC2)cc1`: -5.26% (inactive); `O=C(N[C@@H]1CCCc2c1cnn2-c1ccc(F)cc1F)c1ccccn1`: -2.5% (inactive).
Same read-out and setting: to `O=C(O)c1ccc(N2C(=O)/C(=C/c3ccc(-c4ccc([N+](=O)[O-])cc4)o3)C=C2c2ccccc2)cc1` belongs 11% (inactive); to `N#CC(CCCN1CCN(/N=C/c2cccnc2)CC1)(c1ccccc1)c1ccccc1`, 0.245% (inactive); to `CCOC(=O)C1(CCOc2ccccc2)CCN(Cc2ccc(O)c(Cl)c2)CC1`, -9.95% (inactive).
Take `C/C=C/C=C/C=C/C(=O)O[C@@H]1C=C(CO)C(O)(C(=O)OC)[C@@]2(C)CCCC(C)(C)C12` (stereo partly drawn): the “activity change, negative = cytotoxicity” value was -9.85% [at 25.3 µM] (inactive).
Same read-out and setting: next, `CCc1ccc(-c2nc(CSCC(=O)NCCc3ccccc3)c(C)o2)cc1`: -0.253% (inactive); `O=C(Nc1ccccc1Cl)c1cnc2ccc(C3CCNCC3)cn12`: -17.6% (inactive).
Consider `CC(C)(C)Oc1ccc(OCC2Cc3ccccc3CN2C(=O)c2cccc3ccccc23)cc1` (stereo not drawn), for which the “activity change, negative = cytotoxicity” value is -20.8% (inactive).
On the same count and under the same terms, to `C=C1C(=O)OC2CC(C)C(CCC(C)O)=CCC12` (stereo not drawn) belongs 0.0686% (inactive); to `S=C(c1ccc(-c2ccc(Cl)c(Cl)c2)o1)N1CCCCC1`, -4.59% (inactive); to `CC(C)(O)C(=O)N1CCN(c2ccc(C(F)(F)F)c(C3=C(c4c[nH]c5ccccc45)C(=O)NC3=O)c2)CC1`, 14.4% (inactive).
On the same count and under the same terms, to `COCC(c1ccc(C(F)(F)F)cc1)N1CCN(C2(C)CCN(C(=O)c3c(C)ncnc3C)CC2)CC1C` (stereo not drawn) belongs 2.04% (inactive); to `CCO[C@H]1CN(C2CCC(O)(c3ccc4c(c3)OCO4)CC2)C[C@@H]1NC(=O)CNC(=O)c1cccc(C(F)(F)F)c1` (stereo partly drawn), 7.49% (inactive).
Take `O=c1cc(N2CCOCC2)nc2c3ccccc3ccn12`: the “activity change, negative = cytotoxicity” value was -13% (inactive).
On the same count and under the same terms, to `CC1OC(=O)C[C@@H]2C(C(=O)O)=CO[C@@H](O[C@H]3O[C@H](CO)[C@@H](O)[C@H](O)[C@H]3O)[C@H]12` (stereo partly drawn) belongs 12.5% [at 38.5 µM] (inactive).
The same measure, in the same setting: next, `CC(C)c1ccccc1OC(=O)NCCc1ccc2ccccc2c1`: 21.9% (inactive); `CCOc1nc(NC(=O)Cc2cc(OC)ccc2OC)cc(N)c1C#N`: 14.4% (inactive).
On to `C=C(C)[C@@H]1CC[C@]2(C(=O)O)CC[C@]3(C(=O)O)[C@H](CCC4[C@@]5(C)CCC(=O)C(C)(C)C5CC[C@]43C)C12` (stereo partly drawn), for which the “activity change, negative = cytotoxicity” value is -7.63% [at 25.3 µM] (inactive).
Still for that read-out and setting: to `CN(c1ccc(NC(=O)Nc2ccccc2)cc1)S(=O)(=O)c1cnn(-c2ccc(F)cc2)c1` belongs -7.3% (inactive); to `CC(C)n1c(=O)c(C(=O)NC2CC3CCC(C2)N3C[C@@H](O)CN(C)S(C)(=O)=O)cc2ccccc21` (stereo partly drawn), 6.87% (inactive); to `C[C@@H](NC(=O)[C@H](O)c1cc(F)cc(F)c1)C(=O)N[C@@H]1C(=O)N(C)c2ccccc2-c2ccccc21`, -0.735% (inactive).
The same measure, in the same setting: to `CC(=O)Nc1cccc(Nc2ncnc(N3CCC(OCc4ccc(OC(F)(F)F)cc4)CC3)n2)c1C` belongs -0.896% (inactive).
On the same count and under the same terms, to `Cc1c(OCc2cccc(-c3ccc(C(=O)O)cc3)c2)cc2c(c1C)C(=O)C(C1CCCC1)C2` (stereo not drawn) belongs 3.05% (inactive); to `C=CC(C)(O)CC[C@@H]1[C@@]2(C)CCCC(C)(C)C2CC[C@@]1(C)O` (stereo partly drawn), 7.84% (inactive).
In the case of `COc1ccc(C2(N(C)C(=O)c3ccc(NC(=O)c4ccco4)cc3)CCOCC2)cc1`, the “activity change, negative = cytotoxicity” value was 14.6% (inactive).
The same measure, in the same setting: next, `Cc1nc(Nc2cnn(C3CCNCC3)c2)nc2c1N(C)C(=O)c1cc3ccccc3cc1N2C`: -27.3% (inactive).
On the same count and under the same terms, to `CC(C)(O)/C=C/C(=O)[C@](C)(O)[C@H]1[C@H](O)C[C@@]2(C)[C@@H]3CC=C4[C@@H](C[C@H](O[C@@H]5O[C@H](CO)[C@@H](O)[C@H](O)[C@H]5O)C(=O)C4(C)C)[C@]3(C)C(=O)C[C@]12C` belongs 16% [at 25.3 µM] (inactive); to `Clc1ccc(Cn2c(Cc3ccccc3)nc3ccccc32)cc1`, -3.18% (inactive); to `CC/C=C\CC1C(=O)C=CC1(CCCCC1CCC(=O)O1)OC(C)=O` (stereo not drawn), -0.489% [at 38.5 µM] (inactive).
Same read-out and setting: to `COCCN(C(=O)c1cc(OC)c(OC)c(OC)c1)c1nc(-c2ccccc2)cs1` belongs -0.17% (inactive); to `C=C1CC[C@@H]2[C@](C)(CO)[C@H](O)CC[C@@]2(C)[C@@H]1C/C=C1/C(=O)OCC1OC(=O)/C(=C/CO)C(O)C[C@@H]1C(=C)CC[C@@H]2[C@](C)(CO)[C@H](O)CC[C@]21C` (stereo partly drawn), -3.96% [at 25.3 µM] (inactive); to `CCn1c(=O)n([C@H]2CCCN(c3nccc(-c4cc5ccccc5o4)n3)C2)c2ccccc21`, 6.43% (inactive).
Regarding `NC(N)=N/N=C/c1ccccc1Cl`, the “activity change, negative = cytotoxicity” value was -0.13% (inactive).
On the same count and under the same terms, next, `Nc1nc2c(nc(Br)n2[C@@H]2O[C@@H]3COP(=O)(O)O[C@H]3[C@H]2O)c(=O)[nH]1`: 11.3% (inactive); `O=C(Nc1ccccc1)c1ccc(Nc2nnc(-c3ccc(O)cc3)c3ccccc23)cc1`: -2.27% (inactive).
On the same count and under the same terms, next, `O=C(Nc1nc2ccc([N+](=O)[O-])cc2s1)C1CCCCC1`: -2.27% (inactive).
